# Compound activity from PubChem BioAssay.
# EWS-Fli inh = inhibitors of EWS/Fli oncoprotein transcriptional activity | inhibition, % at 12.6 µM | 350,000 tested, 0.67% active | AID 651661 | A673 NR0B1-luciferase reporter, viability-normalised;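 active = mean inhibition of at least 50% after viability correction, with every replicate also passing that limit; inconclusive = mean reaches 50% but only one of two replicates passes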;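 note: firefly luciferase signal divided by Alamar Blue viability fluorescence both relative to DMSO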
# PAX8 reporter = lowers PAX8-driven luciferase in RMG-I cells; AID 652154; 360,000 tested, 1.2% active; inhibition, % at 12.6 µM; RMG-I TPO-luciferase reporter, SteadyGlo, 24 h;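 active = mean replicate inhibition at least 60% with every replicate also reaching 60%; inconclusive = only one of the two criteria is met; inactive = mean below 60% and not all replicates reaching 60%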;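 note: luciferase light reporting Pax8 driven TPO promoter activity; plate controls were median of neutral control wells for no effect and mitoxantrone controls for full effect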
# HIV Env fusion = HIV envelope-mediated fusion inhibition. HeLa-JRFL Env/CEM21 cell fusion, luciferase. inhibition, % at 12.3 µM. 360,000 tested, 1.1% active;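 active = mean replicate inhibition score of at least 50 and every replicate individually at or above 50; inconclusive = only one of the two criteria met; inactive = mean below 50 and not all replicates reaching 50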;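 note: 0% = plate neutral controls and 100% = maraviroc near 300 nM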
# Statin myotox sup = suppression of simvastatin myotoxicity; C2C12 myotubes + simvastatin, ATP luminescence, 48 h; scaled: DMSO 0, geranylgeraniol control 100; rescue of ATP level, % at 7.49 µM; 330,000 tested, 0.78% active;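 active = mean ATP rescue above about 67%, or every replicate alone reaching that limit, limit read from the data, passing the limit was not always enough; inconclusive = no clear call, values can overlap the other calls; inactive = mean under the limit and some replicate under it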;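 note: myotubes were challenged with 10 µM simvastatin during compound exposure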
# GSIS activator = GLuc luminescence reporter in INS-1E cells, primary screen for activators of glucose-dependent secretion of insulin; INS-1E GLuc reporter insulin secretion, 2-3 h; activation, % at 16.6 µM; 370,000 tested, 0.61% active; AID 743287;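 active = lowest replicate activation of at least 40%, so every replicate reaches that level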;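 note: 0% = median of neutral control wells and 100% = median of IBMX positive control wells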
# miR122 inh = inhibitors of miR-122 in Huh7 cells; Huh7 miR-122 Renilla luciferase sensor, 48 h; neutral wells = 0, positive control = 100; activation (reporter increase), % at 12.5 µM; 340,000 tested, 0.3% active;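 active = mean replicate activation score at least 90 and every replicate individually at or above 90; inconclusive = only one of the two criteria met; inactive = neither criterion met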;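 note: higher luciferase means less miR-122 activity so hits act as miR-122 inhibitors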
# Numbers without * were called inactive; ? = inconclusive; · = not tested or not shown; ! = a repeat was not active; [ ] = dose if it differs, or a comment. Compounds with a hit are over-represented: about 3.1% of the library has one in this group of screens.
SMILES,EWS-Fli inh,PAX8 reporter,HIV Env fusion,Statin myotox sup,GSIS activator,miR122 inh
C[C@H](CO)N1C[C@H](C)[C@@H](CN(C)C)Oc2ccc(NC(=O)C3CCCCC3)cc2CC1=O,-1.7,-19.3,-2.5[16.7 µM],-19.0,-0.4,5.0[16.7 µM]
O=C(Nc1ccc(F)cc1)N1C[C@@H]2N[C@H](C1)C2c1ccc(/C=C/c2ccccc2)cc1 (some centres not stated),-1.5,105.2*!,·,·,-16.9,·
Cc1ccc(-c2nn(-c3ccccc3)cc2CO)cc1,-90.1,-142.8,-48.9,-4.1,-2.2,-6.9
CCc1nnc(NC(=O)CSc2ccc(-c3nc4ccccc4[nH]3)cn2)s1,·,·,·,-27.3,·,·
CN1C(=O)c2cc(NC(=O)NCc3ccccc3)ccc2OC[C@H]2O[C@@H](CC(=O)NCC3CCCCC3)CC[C@H]21,6.7,-8.0,·,-5.7,-3.7,6.7[16.7 µM]
O=c1[nH]c(Nc2ccccc2Cl)cc2ccccc12,-15.1,-23.7,-10.1,136.3*,-4.2,5.8
C[C@H](CO)N1C[C@H](C)[C@@H](CN(C)Cc2ccc(Cl)c(Cl)c2)Oc2ccc(N(C)C)cc2C1=O,4.8,15.7,58.5*[16.7 µM],-97.0,-32.3,63.0[16.7 µM]
COc1ccc(CC(N)c2csc(Nc3nncc4ccccc34)n2)cc1 (configuration not stated),10.5,2.3,58.1*,-5.8,41.1,-6.5
C[C@@H]1CN([C@H](C)CO)C(=O)Cc2cc(NS(=O)(=O)c3ccc(Cl)cc3)ccc2O[C@@H]1CN(C)C(=O)Nc1ccc(C(F)(F)F)cc1,49.8,·,-5.2[16.7 µM],19.6,-6.1,103.3*[16.7 µM]
NC(=O)Cn1c(S(=O)(=O)Cc2ccccc2)nc2ccccc21,·,·,-46.6,·,·,-5.0
C[C@H](CO)N1C[C@H](C)[C@H](CN(C)S(=O)(=O)c2ccccc2)Oc2cc(-c3cccc(F)c3)ccc2S1(=O)=O,5.1,·,83.2*[16.7 µM],-29.2,-24.2,-3.9[16.7 µM]
Cc1cccc(-c2nnn3c2nc(NCCc2ccc(S(N)(=O)=O)cc2)c2ccccc23)c1,·,28.4,-226.3,·,5.1,-0.7
Cc1cc(C)n(CC(=O)n2c(C)c(C)c3ccccc32)n1,·,·,·,-0.4,·,5.6
COc1ccccc1C#Cc1ccc([C@H]2[C@@H](C#N)N(C(=O)C3CC3)[C@@H]2CO)cc1,-8.6,-23.2,·,33.8,11.9,·
Cc1ccc(S(=O)(=O)Nc2ccc3c(c2)C(=O)N([C@@H](C)CO)C[C@H](C)[C@@H](CN(C)C(=O)c2ccccc2)OCCCC[C@@H](C)O3)cc1,14.3,-6.6,-9.7[16.7 µM],·,-29.4,-4.1[16.7 µM]
CC=Cc1ccc2n(c1=O)C[C@H]1[C@H](CO)[C@@H](C(=O)N3CCC(Cc4ccccc4)CC3)N(C)[C@@H]21 (mixture of isomers),-3.9,·,1.5[16.7 µM],-13.5,-10.5,·
CCNC(=O)c1cc2c(c(-c3cccc(-c4cccnc4)c3)n1)[C@H](CCO)N(S(C)(=O)=O)C2,55.1*,40.0,-199.5[16.7 µM],·,10.3,·
O=C(C=Cc1ccccc1)c1c[nH]c2ccccc2c1=O,-24.1,86.0*,-268.3,-11.1,-24.7,41.4
CC1CCCCC1NC(=O)CN1C(=O)CSc2cc(S(=O)(=O)N3CCCCCC3)ccc21 (configuration not stated),-0.2,84.7*,·,7.9,·,11.3
CC(=O)N1[C@@H](CO)[C@@H](c2ccccc2)C12CN(C(=O)c1ccc3c(c1)OCO3)C2,2.4,·,·,·,-5.0,·
CCOc1ccc(CCNC(=O)COc2cc(=O)n(C)c3ccccc23)cc1OCC,9.4,15.6,11.4,·,52.4*,·
OC(c1ccc(F)cc1)c1ncc(-c2ccccc2F)[nH]1 (configuration not stated),-82.3,-95.0,12.1,-1.6,-8.7,145.7*
NC(=S)NN=Cc1nccc2c(C(F)(F)F)cccc12,10.1,72.5*,?,-3.4,-23.8,·
CC(=O)Nc1nc(-c2ccc3c(c2)CC(C)N3C(=O)C2CC2)c(C)s1 (configuration not stated),-15.0,-7.3,58.6*,-14.0,-2.2,0.1
COc1ccccc1NC(=O)c1ccc2nc(-c3ccccc3)c(-c3ccccc3)nc2c1,·,·,-21.4,83.8*,·,-8.7
SMILES,EWS-Fli inh,PAX8 reporter,HIV Env fusion,Statin myotox sup,GSIS activator,miR122 inh
COc1ccc(C(C[N+](=O)[O-])c2c(C)[nH]n(-c3ccccc3)c2=O)cc1 (configuration not stated),-4.2,26.8,6.8,1.7,-25.5,·
C[C@@H]1CN([C@H](C)CO)S(=O)(=O)c2ccc(-c3ccc(F)cc3)cc2O[C@H]1CN(C)Cc1cccc(F)c1,40.3,·,45.5[16.7 µM],-73.8,57.7*,-3.0[16.7 µM]
C[C@H]1CN([C@@H](C)CO)C(=O)c2cc(NS(=O)(=O)c3ccc(F)cc3)ccc2O[C@H]1CN(C)CC1CCCCC1,7.9,-10.2,-5.5[16.7 µM],1.7,-12.6,3.0[16.7 µM]
COc1ccc2c3c([nH]c2c1)[C@@H](CO)N(C(=O)C1CCOCC1)CC31CCN(C)CC1,26.0,·,·,·,19.9,·
Cc1cccc(CNc2ncnc3ccc(-c4ccoc4)cc23)c1,-4.4,3.4,29.9,55.9,·,6.6
Fc1ccc(-[n+]2nc(Nc3ccccc3)sc2-c2c3ccccc3cc3ccccc23)cc1,31.3,86.4*,23.0,-72.8,-38.1,·
COc1ccc(C2CC(c3ccc(OC)c(OC)c3)=NN2C(=O)c2ccccc2)cc1 (configuration not stated),7.3,32.4,-4.4,5.4,66.5*,-0.6
C[C@H](CO)N1C[C@H](C)[C@H](CN(C)Cc2ccc3c(c2)OCO3)Oc2ncc(-c3cc4ccccc4o3)cc2C1=O,·,·,·,·,-10.1,·
Cc1ccc(S(=O)(=O)Nc2ccc3c(c2)C(=O)N([C@H](C)CO)C[C@@H](C)[C@@H](CN(C)CC2CCCCC2)OCCCC[C@@H](C)O3)cc1,29.8,88.0*,7.5[16.7 µM],·,-20.3,-14.3[16.7 µM]
C/C=C/c1ccc([C@@H]2[C@H](CO)N(CCC(F)(F)F)C23CN(C(=O)COC)C3)cc1,-6.3,4.6,·,·,2.3,·
C[C@H](CO)N1C[C@H](C)[C@@H](CN(C)C(=O)Nc2ccc(F)cc2)Oc2ccc(NS(=O)(=O)c3cn(C)cn3)cc2CC1=O,-7.3,·,-9.9[16.7 µM],-9.0,1.8,-1.1[16.7 µM]
CCC(Sc1nc(-c2ccccc2)c(-c2ccccc2)[nH]1)C(=O)O (configuration not stated),0.3,19.5,-13.8,-0.1,66.7*,0.4
CN(C)c1ccc(NC(=S)NCC2CCCO2)cc1 (configuration not stated),-25.5,65.1*,·,·,2.1,·
COc1ccc(S(=O)(=O)N(C)C[C@H]2Oc3ccc(NS(=O)(=O)c4ccc(F)cc4)cc3CC(=O)N([C@@H](C)CO)C[C@H]2C)cc1,2.7,·,1.4[16.7 µM],30.1,-4.5,-0.4[16.7 µM]
CSc1ccc(NC(=O)Nc2cc(C)ccn2)cc1,52.0*,-81.7,-109.3,-0.7,-1.1,40.5
Cn1cnc(S(=O)(=O)N2CCCCN3[C@H](CO)[C@@H](c4ccc(C5=CCCC5)cc4)[C@H]3C2)c1,-8.7,-22.4,·,·,·,4.4[16.7 µM]
COC/C=C/C1=CC2=CC(=O)C(C)(OC(=O)c3cnc4ccccc4n3)C(=O)C2=CN1CC1CC1 (configuration not stated),·,·,·,·,·,3.3
O=C(CN1CCN(c2ccccn2)CC1)Nc1ccccc1,·,·,·,3.8,5.0,-11.1
CCC(=O)Nc1ccc2c(c1)C(=O)N(C)C[C@@H](OC)[C@H](C)CN(C(=O)CC)[C@@H](C)CO2,-0.7,·,59.4*[16.7 µM],-2.3,-3.8,·
